Measurements taken from ChEMBL document CHEMBL4513216, “Probing the Open Global Health Chemical Diversity Library for Multistage-Active Starting Points for Next-Generation Antimalarials” (ACS Infect Dis, 2020).
In all, about 69,000 compounds went through this assay and about 8,600 (12%) showed an effect of 50% or more. This is one part of a sample in which strong results are shown more often than they occur.

Tested on: Plasmodium berghei
Assay: Screen against P. berghei liver stage (PbLuc), transformed with Luciferase, at 10uM
Format: functional, HepG2
Conditions: tested at 10 uM

Q: Which INHIBITION does the source give for `Cc1nc(C(=O)N(C)C)nn1-c1ccccc1C(C)C` here?
A: 30.8%

Q: With `CC(C)N1CCC2(CC1)CC(=O)N(Cc1cc(F)cc(F)c1)C2` as the compound, how does the INHIBITION read?
A: 35.1%

Q: Which INHIBITION does the source give for `CCC[C@H]1CN(C(=O)Cn2ccccc2=O)C[C@@H]1NS(C)(=O)=O` here?
A: 20.6%

Q: How did the INHIBITION turn out when `O=C(c1ccccc1F)N1CCCC1Cn1c(=O)oc2ccccc21` (centres undefined) was run?
A: -1.4%

Q: For `O=C(N1CCOCC1)N1CCN(c2ccc(Cl)nn2)C(=O)C1`, which INHIBITION is on record?
A: 24.2%

Q: Which INHIBITION does the source give for `O=C(O)C1(O)CCN(c2ccnc3c(C(F)(F)F)cccc23)CC1` here?
A: -48.4%

Q: How did the INHIBITION turn out when `CN(C)S(=O)(=O)N1C[C@H]2CCC[C@@]2(COc2cccnc2)C1` was run?
A: -16.9%

Q: `Cn1cccc1C(=O)NC[C@H]1C[C@@H]2CN(C(=O)c3ccco3)C[C@@H]2O1` was tested. Which INHIBITION did it give?
A: 7.7%

Q: Which INHIBITION does the source give for `OCc1ccc(CN2CCC(n3cc(-c4ccc(F)cc4)nn3)CC2)o1` here?
A: -0.529%

Q: Which INHIBITION does the source give for `CCc1[nH]c2c(CNc3cncc(C(=O)N(C)C)n3)cc(C)cc2c1C` here?
A: 14.3%

Q: With `c1cnc(N2CCC3(CCCN(CC4CC4)C3)CC2)nc1` as the compound, how does the INHIBITION read?
A: 61.1%

Q: `COc1ccc2c(c1)CC(NCCCn1nc(C)nc1C)CC2` (centres undefined) was tested. Which INHIBITION did it give?
A: 15.8%

Q: Which INHIBITION does the source give for `CCOCC1CN(S(C)(=O)=O)Cc2cnn(CC3CCOCC3)c21` (centres undefined) here?
A: 30.1%

Q: How did the INHIBITION turn out when `COCCN1CCC2(CCC1=O)CN(C1CCOCC1)CCN2C` (centres undefined) was run?
A: 17.8%

Q: `COc1cccc(NC(=O)NCC(O)c2ccc(F)cc2F)c1` (centres undefined) was tested. Which INHIBITION did it give?
A: -3.7%

Q: Which INHIBITION does the source give for `CN(C)CCN1CCO[C@H]2CN(Cc3cnn(C)c3)C[C@H]21` here?
A: -57.1%

Q: With `CCCn1nc(C)c(C(=O)N[C@@H]2CC[C@@H](N3CCCC3)[C@@H]2O)c1C` as the compound, how does the INHIBITION read?
A: 1.65%

Q: For `OCCN1CCOC2(CCCN(c3cccc(F)c3)C2)C1` (centres undefined), which INHIBITION is on record?
A: 43.8%

Q: With `O=C(Cn1ccc2ccccc21)NCc1cc(N2CCOCC2)ncn1` as the compound, how does the INHIBITION read?
A: 12.8%

Q: For `Clc1ccc(CNc2cnn(CCN3CCOCC3)c2)cc1Cl`, which INHIBITION is on record?
A: 56%

Q: How did the INHIBITION turn out when `CN1CCC2(COCc3cnc(-c4ccccc4)nc32)C1` (centres undefined) was run?
A: -6.97%

Q: With `Cc1cc(NC(=O)CN2CCN(c3nccs3)C(C)C2)no1` (centres undefined) as the compound, how does the INHIBITION read?
A: 19.2%

Q: `Cn1c(C2CC2)nc2cc(NC(=O)C3CC=CC3)ccc21` was tested. Which INHIBITION did it give?
A: -22.4%

Q: With `CS(=O)(=O)CCCNC(=O)C1(c2cccc(Cl)c2)CC1` as the compound, how does the INHIBITION read?
A: 28.3%

Q: Which INHIBITION does the source give for `O=C(CC1CCCC1)N1CCC2(CCN2Cc2ccc(F)cc2)C1` (centres undefined) here?
A: -43%

Q: How did the INHIBITION turn out when `FC(F)(F)c1cc(-c2cccs2)nc(N2CCN3CCCC3C2)n1` (centres undefined) was run?
A: 25.3%

Q: For `Cc1cnn(CC2CCCCN2C(=O)c2ccc3[nH]cnc3c2)c1` (centres undefined), which INHIBITION is on record?
A: 5.7%

Q: For `CC(C)n1nnc2c(sc3nc(N4CCOCC4)c4c(c32)CCC4)c1=O`, which INHIBITION is on record?
A: 28.6%

Q: `Cn1cc(-c2c(C#N)c(N)nc3c2CCc2[nH]ccc2-3)cn1` was tested. Which INHIBITION did it give?
A: 60.1%

Q: `Brc1cccnc1OC1CCNCC1` was tested. Which INHIBITION did it give?
A: 51%

Q: With `Cc1ccnc(C2COCCN2C)n1` (centres undefined) as the compound, how does the INHIBITION read?
A: 8.905%

Q: Which INHIBITION does the source give for `COc1cn(CC(=O)N2CCN(c3ccc(F)cc3)CC2)c(C)cc1=O` here?
A: 39.6%

Q: `COCC(=O)N1CCN(C)C(=O)C(Cc2ccc(-c3cccs3)cc2)C1` (centres undefined) was tested. Which INHIBITION did it give?
A: 6.26%

Q: `CN(C)CCCNC(=O)C1CC(=O)N(c2n[nH]c3cccc(F)c23)C1` (centres undefined) was tested. Which INHIBITION did it give?
A: 14.6%

Q: `CO[C@@H]1CCN(Cc2ccc(C)o2)[C@H]1Cc1ccccc1` was tested. Which INHIBITION did it give?
A: 3.88%

Q: For `CCS(=O)(=O)NCc1nc(C)cc(N2CCCC2)n1`, which INHIBITION is on record?
A: 25.1%

Q: With `N#Cc1cccc(CN2C[C@@H]3CN(c4ncccn4)C[C@@H]3C2)c1` as the compound, how does the INHIBITION read?
A: 8.66%

Q: How did the INHIBITION turn out when `Cc1nc(CN2CCCC(N(C)Cc3c(C)noc3C)C2)no1` (centres undefined) was run?
A: 58%

Q: How did the INHIBITION turn out when `COc1ccc(OC)c(CNc2c(O)c(=O)c2=O)c1` was run?
A: 47.4%

Q: With `Cc1cc(C(=O)N2CCCC(c3ccc(C(=O)O)cc3)C2)c(C)o1` (centres undefined) as the compound, how does the INHIBITION read?
A: 9.52%

Q: Which INHIBITION does the source give for `CN(C(=O)c1ccccc1F)[C@@H]1CC[C@@H](O)[C@@H]1O` here?
A: 34.1%

Q: For `CCc1cnc(N2CC[C@@H]3CN(C(=O)c4ccco4)CCO[C@@H]3C2)nc1`, which INHIBITION is on record?
A: 92.5%

Q: Which INHIBITION does the source give for `O=C(c1cccnc1)N1CCOC(CCCc2ccccc2)C1` (centres undefined) here?
A: 60.9%

Q: For `CCC(C)N(CC)C(=O)c1ccc2[nH]nnc2c1` (centres undefined), which INHIBITION is on record?
A: -29.1%

Q: How did the INHIBITION turn out when `COCCCNC(=O)CN(C)C(=O)c1ccccc1O` was run?
A: 20.4%

Q: Which INHIBITION does the source give for `CCC(NC(=O)c1cc(CC(C)C)nn1C)c1cc(C)ccn1` (centres undefined) here?
A: -1.15%

Q: For `Cc1nn(C)c2c(N3CCN(C(=O)C(C)C)CC3)ncnc12`, which INHIBITION is on record?
A: 10.1%

Q: For `Cc1ccc(N2C[C@@H]3CN(C(=O)c4ccccc4)CCO[C@@H]3C2)nn1`, which INHIBITION is on record?
A: 51.2%

Q: How did the INHIBITION turn out when `O=C(c1ccncc1F)N1CCc2ncnc(N3CCOCC3)c2CC1` was run?
A: 5.44%

Q: `N#Cc1cccc(CS(=O)(=O)NCCC(O)c2ccccc2)c1` (centres undefined) was tested. Which INHIBITION did it give?
A: 24.5%

Q: How did the INHIBITION turn out when `CSC1(CNC(=O)NC(C)c2ccc(F)c(F)c2)CCOCC1` (centres undefined) was run?
A: 65.3%

Q: Which INHIBITION does the source give for `CCn1nc(C)cc1C(=O)NCc1cc(N(C)C)nc2ccccc12` here?
A: 54.4%

Q: How did the INHIBITION turn out when `OC(c1cnn(-c2ccccc2)c1)C(F)(F)F` (centres undefined) was run?
A: 26.5%

Q: Which INHIBITION does the source give for `CCc1nc(C#N)c(N2CCC(c3nc(-c4ccccc4)no3)CC2)o1` here?
A: 34.6%

Q: With `N#Cc1c(C2CC2)cc(-c2ccc(O)cc2)nc1N` as the compound, how does the INHIBITION read?
A: -14.9%

Q: For `CC(C)c1nc(C(=O)N2CCc3ccccc3C2C(=O)O)cs1` (centres undefined), which INHIBITION is on record?
A: 6.61%

Q: With `CN(Cc1ccc(Cl)s1)C(=O)COc1cccc(C(N)=O)c1` as the compound, how does the INHIBITION read?
A: -19%

Q: Which INHIBITION does the source give for `COCCN(C)C[C@@H]1CN(C(=O)c2ccc(=O)n(C)c2)C[C@@H]1CO` here?
A: 57.2%

Q: With `CCN(CC)S(=O)(=O)N1CCCN(CC(=O)NC(C)C)CC1` as the compound, how does the INHIBITION read?
A: 57.2%

Q: For `Cc1cnn(C2(C(=O)O)CCN(Cc3oc4ccccc4c3C)CC2)c1`, which INHIBITION is on record?
A: -0.613%

Q: For `Cc1cc2cc(NC(=O)Cn3ncc(N4CCCC4)cc3=O)ccc2o1`, which INHIBITION is on record?
A: 30.3%

Q: `NC(=O)COc1ccc(CNCc2cc(F)ccc2F)cc1` was tested. Which INHIBITION did it give?
A: 1.56%

Q: With `CC(C)n1cc(CN2CCCN(C(=O)c3ccc[nH]3)CC2)cn1` as the compound, how does the INHIBITION read?
A: 52.1%

Q: For `Cc1nc(CCCNC(=O)c2c(F)cc(F)cc2F)n[nH]1`, which INHIBITION is on record?
A: 33.7%

Q: For `Cc1csc(N2CCCN(C(=O)Cc3cccs3)CC2)n1`, which INHIBITION is on record?
A: 14.4%

Q: With `c1ccc(O[C@H]2COCCN(Cc3c[nH]c4ccccc34)C2)cc1` as the compound, how does the INHIBITION read?
A: -41.9%

Q: Which INHIBITION does the source give for `COCCN1C[C@@H]2OCCN(c3ccnc(N(C)C)n3)[C@@H]2C1` here?
A: -16.9%

Q: With `O=C(c1cnccn1)N1CCC2(CC1)CCN(Cc1ccccn1)C2=O` as the compound, how does the INHIBITION read?
A: 53.2%

Q: For `Cc1nc2ccccc2nc1CN1CCc2c(nc(C3CC3)n2C)C1`, which INHIBITION is on record?
A: -12.2%
